“And” between values parts separate entries of the source, which are not always exact repeats. Identical values can stand only once. Inconclusive results are not listed. Where a structure was tested more than once in an assay, its records may differ in their call. The source made the active and inactive calls. How the source made its calls, unless noted: active means hit-call score of the fitted dose curve at least 0.9, where 1 is the maximum; inconclusive means response in the unintended direction; inactive means score below 0.9.
Legend:
[1] = ATG_TGFb_CIS: Attagene CIS-FACTORIAL HepG2 Assay for human Transforming Growth Factor (TGF) (AID 2282967; active means hit-call score of the fitted dose curve at least 0.9, where 1 is the maximum; inactive means score below 0.9); details: HepG2 Attagene CIS TGFb reporter, mRNA transcription; actives raise or lower the signal
Procedure, shortened: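 Endogenous TGFB1-linked transcription factor activity read as reporter mRNA via RT-PCR and capillary electrophoresis, 24 h after dosing transiently transfected HepG2 cells. Gain or loss of signal fitted relative to DMSO.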

[2] = ATG_VDRE_CIS: Attagene CIS-FACTORIAL HepG2 Assay for human Vitamin D Receptor Element (VDRE) (AID 2282968; active means hit-call score of the fitted dose curve at least 0.9, where 1 is the maximum; inactive means score below 0.9); details: HepG2 VDRE cis-reporter transcription, actives raise or lower the signal
Procedure, shortened: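 Transfected HepG2 reporter cells, chemical treatment 24 h. RNA isolated, cDNA amplified with reporter-specific primers, products analysed by capillary electrophoresis. Endpoint fitted in both directions versus DMSO.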

[3] = biological target: Nuclear receptor subfamily 1 group I member 3 (Homo sapiens) (UniProt Q14994); test: ATG_CAR_TRANS: Attagene TRANS-FACTORIAL HepG2 Assay for human Constitutive Androstane Receptor (CAR) (AID 2282969); details: HepG2 Attagene TRANS-FACTORIAL CAR reporter;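 further: activators raise reporter mRNA above DMSO so AC50 marks induction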
Procedure, shortened: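 Steps: transient transfection of HepG2 with multiple GAL4-UAS reporter units; 24 h compound incubation; RNA isolation, RT-PCR, 6-FAM primer extension, HpaI digest; capillary electrophoresis. Gain-of-signal relative to DMSO negative control.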

[4] = biological target: Estrogen receptor (Homo sapiens) (UniProt P03372); test: ATG_ERa_TRANS: Attagene TRANS-FACTORIAL HepG2 Assay for human Estrogen Receptor alpha (ERa) (AID 2282970); details: HepG2 Attagene TRANS ERa GAL4 reporter, mRNA
Procedure, shortened: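 Liver-derived HepG2 cells expressing chimeric nuclear receptor-Gal4 proteins from transient transfection were exposed for 24 hours. Gain of reporter mRNA signal versus DMSO, read by capillary electrophoresis of FAM-labelled PCR products, was recorded.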

[5] = biological target: X-box-binding protein 1 (Homo sapiens) (UniProt P17861); test: ATG_Xbp1_CIS: Attagene CIS-FACTORIAL HepG2 Assay for human X-box Binding Protein 1 (XBP1) (AID 2282972; active means hit-call score of the fitted dose curve at least 0.9, where 1 is the maximum; inactive means score below 0.9); details: HepG2 XBP1 cis-element reporter, Attagene multiplex; actives raise or lower the signal
Procedure, shortened: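 Reporter transcripts were quantified by RT-PCR with fluorescent primer extension and capillary electrophoresis after 24 h chemical exposure. Cells: transiently transfected HepG2 carrying cis-regulated reporter constructs; data fitted bidirectionally relative to DMSO.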

[6] = ATG_M_19_TRANS: Attagene TRANS-FACTORIAL HepG2 Assay for M19 Transcription Factor (Internal Marker) (AID 2282974); details: HepG2 Attagene TRANS-FACTORIAL M19 internal marker reporter
Procedure, shortened: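 Using RT-PCR and capillary electrophoresis, reporter mRNA from transiently transfected human HepG2 cells was quantified following 24 h exposure; activity was fitted in the positive direction against DMSO.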

[7] = ATG_GAL4_TRANS: Attagene TRANS-FACTORIAL HepG2 Assay for GAL4 (Internal Marker) (AID 2282976); details: HepG2 Attagene TRANS GAL4 internal marker reporter
Procedure, shortened: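 First, HepG2 cells were transfected with reporter units under GAL4-UAS control. Next, they were treated with chemical for 24 h. Finally, RNA was reverse-transcribed, PCR-amplified, FAM-labelled and resolved by capillary electrophoresis, with induction scored against DMSO.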

[8] = biological target: Glucocorticoid receptor (Homo sapiens) (UniProt P04150); test: ATG_GR_TRANS: Attagene TRANS-FACTORIAL HepG2 Assay for human Glucocorticoid Receptor (GR) (AID 2282978); details: HepG2 Attagene TRANS GR reporter, mRNA transcription;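 further: activators score as hits since higher reporter transcript over DMSO is fitted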
Procedure, shortened: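 Exogenous NR-GAL4 fusion activity was assessed through induced GAL4-UAS reporter transcripts in transfected human HepG2 cells, quantified after 24 h by RT-PCR and fluorescent capillary electrophoresis with DMSO as baseline.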

[9] = biological target: Steroid hormone receptor ERR1 (Homo sapiens) (UniProt P11474); test: ATG_ERRa_TRANS: Attagene TRANS-FACTORIAL HepG2 Assay for human Estrogen-Related Receptor alpha (ERRa) (AID 2282971); details: HepG2 Attagene TRANS reporter, ERRa transactivation
Procedure, shortened: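 Reporter transcript induction was quantified by RT-PCR and capillary electrophoresis of FAM-labelled, HpaI-cut products after 24 h treatment of HepG2 cells carrying transiently transfected GAL4-UAS reporter units and an exogenous ERRa-Gal4 fusion; activity scored as increase over DMSO.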

[10] = biological target: Estrogen-related receptor gamma (Homo sapiens) (UniProt P62508); test: ATG_ERRg_TRANS: Attagene TRANS-FACTORIAL HepG2 Assay for human Estrogen-Related Receptor gamma (ERRg) (AID 2282977); details: HepG2 Attagene TRANS reporter, ERRg transactivation;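 further: hits increase reporter signal over DMSO so potencies reflect activators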
Procedure, shortened: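 Readout: fluorescent reporter-mRNA fragments resolved by capillary electrophoresis after RT-PCR and HpaI cut. Cells: transiently transfected HepG2 carrying GAL4-UAS reporters driven by exogenous NR-Gal4 chimeras, dosed 24 h. Activity fitted upward relative to DMSO baseline.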

Measured: AC50

Steroid hormone receptor ERR1 (Homo sapiens), sequence (P11474 whole entry, looked up, the tested form may be a part): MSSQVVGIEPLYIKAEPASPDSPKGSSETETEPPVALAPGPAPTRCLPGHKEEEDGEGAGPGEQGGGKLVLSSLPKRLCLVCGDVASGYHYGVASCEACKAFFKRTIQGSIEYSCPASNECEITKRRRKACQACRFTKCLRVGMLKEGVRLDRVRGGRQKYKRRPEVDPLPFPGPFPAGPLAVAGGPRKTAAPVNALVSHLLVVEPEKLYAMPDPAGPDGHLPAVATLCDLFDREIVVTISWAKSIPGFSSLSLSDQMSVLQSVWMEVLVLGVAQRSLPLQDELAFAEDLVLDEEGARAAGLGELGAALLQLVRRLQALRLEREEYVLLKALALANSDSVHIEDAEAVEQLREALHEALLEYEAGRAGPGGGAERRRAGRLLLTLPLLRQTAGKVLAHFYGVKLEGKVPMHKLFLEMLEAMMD
Nuclear receptor subfamily 1 group I member 3 (Homo sapiens), sequence (Q14994 whole entry, looked up, the tested form may be a part): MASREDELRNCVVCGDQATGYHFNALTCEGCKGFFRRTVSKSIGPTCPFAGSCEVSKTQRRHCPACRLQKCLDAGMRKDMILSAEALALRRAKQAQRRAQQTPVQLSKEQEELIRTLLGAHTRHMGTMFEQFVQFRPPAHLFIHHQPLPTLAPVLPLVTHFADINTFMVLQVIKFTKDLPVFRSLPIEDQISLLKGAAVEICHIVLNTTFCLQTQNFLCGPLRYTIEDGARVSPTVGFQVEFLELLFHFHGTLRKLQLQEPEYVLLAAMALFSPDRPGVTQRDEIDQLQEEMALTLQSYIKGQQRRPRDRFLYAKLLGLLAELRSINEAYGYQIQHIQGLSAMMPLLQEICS
Estrogen-related receptor gamma (Homo sapiens), sequence (P62508 whole entry, looked up, the tested form may be a part): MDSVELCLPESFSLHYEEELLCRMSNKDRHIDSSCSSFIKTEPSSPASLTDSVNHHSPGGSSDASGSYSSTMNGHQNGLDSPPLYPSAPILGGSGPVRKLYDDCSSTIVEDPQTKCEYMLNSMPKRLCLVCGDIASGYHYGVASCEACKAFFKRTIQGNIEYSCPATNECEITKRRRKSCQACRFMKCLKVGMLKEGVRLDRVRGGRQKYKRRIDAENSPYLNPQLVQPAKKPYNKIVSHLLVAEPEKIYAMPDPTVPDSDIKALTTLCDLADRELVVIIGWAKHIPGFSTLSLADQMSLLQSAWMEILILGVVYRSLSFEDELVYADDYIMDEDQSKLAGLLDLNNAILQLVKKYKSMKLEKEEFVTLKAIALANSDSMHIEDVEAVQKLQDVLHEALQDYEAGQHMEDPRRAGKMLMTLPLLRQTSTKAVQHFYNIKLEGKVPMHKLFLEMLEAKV
Estrogen receptor (Homo sapiens), sequence (P03372 whole entry, looked up, the tested form may be a part): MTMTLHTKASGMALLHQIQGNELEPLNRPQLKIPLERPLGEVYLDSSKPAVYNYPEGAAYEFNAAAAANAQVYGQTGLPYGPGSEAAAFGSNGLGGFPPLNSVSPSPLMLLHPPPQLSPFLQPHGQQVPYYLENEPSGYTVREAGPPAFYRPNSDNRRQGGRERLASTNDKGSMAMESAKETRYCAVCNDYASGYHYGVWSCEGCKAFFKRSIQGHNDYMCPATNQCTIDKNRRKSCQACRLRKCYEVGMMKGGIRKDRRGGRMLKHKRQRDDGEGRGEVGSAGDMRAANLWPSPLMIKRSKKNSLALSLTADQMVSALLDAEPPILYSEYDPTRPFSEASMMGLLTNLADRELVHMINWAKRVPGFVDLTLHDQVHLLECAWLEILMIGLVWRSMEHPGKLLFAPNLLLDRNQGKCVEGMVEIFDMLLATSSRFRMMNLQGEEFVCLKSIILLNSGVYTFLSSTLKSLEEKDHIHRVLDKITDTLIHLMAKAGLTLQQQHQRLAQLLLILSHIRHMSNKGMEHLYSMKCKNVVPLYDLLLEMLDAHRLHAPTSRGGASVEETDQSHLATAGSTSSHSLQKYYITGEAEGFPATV
X-box-binding protein 1 (Homo sapiens), sequence (P17861 whole entry, looked up): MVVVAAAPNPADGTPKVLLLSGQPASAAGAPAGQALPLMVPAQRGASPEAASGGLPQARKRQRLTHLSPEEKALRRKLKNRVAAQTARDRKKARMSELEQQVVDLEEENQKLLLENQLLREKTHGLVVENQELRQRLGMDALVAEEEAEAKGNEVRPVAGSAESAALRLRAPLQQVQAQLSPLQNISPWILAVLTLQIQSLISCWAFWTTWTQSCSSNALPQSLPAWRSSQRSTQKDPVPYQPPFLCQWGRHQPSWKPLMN
Glucocorticoid receptor (Homo sapiens), sequence (P04150 whole entry, looked up, the tested form may be a part): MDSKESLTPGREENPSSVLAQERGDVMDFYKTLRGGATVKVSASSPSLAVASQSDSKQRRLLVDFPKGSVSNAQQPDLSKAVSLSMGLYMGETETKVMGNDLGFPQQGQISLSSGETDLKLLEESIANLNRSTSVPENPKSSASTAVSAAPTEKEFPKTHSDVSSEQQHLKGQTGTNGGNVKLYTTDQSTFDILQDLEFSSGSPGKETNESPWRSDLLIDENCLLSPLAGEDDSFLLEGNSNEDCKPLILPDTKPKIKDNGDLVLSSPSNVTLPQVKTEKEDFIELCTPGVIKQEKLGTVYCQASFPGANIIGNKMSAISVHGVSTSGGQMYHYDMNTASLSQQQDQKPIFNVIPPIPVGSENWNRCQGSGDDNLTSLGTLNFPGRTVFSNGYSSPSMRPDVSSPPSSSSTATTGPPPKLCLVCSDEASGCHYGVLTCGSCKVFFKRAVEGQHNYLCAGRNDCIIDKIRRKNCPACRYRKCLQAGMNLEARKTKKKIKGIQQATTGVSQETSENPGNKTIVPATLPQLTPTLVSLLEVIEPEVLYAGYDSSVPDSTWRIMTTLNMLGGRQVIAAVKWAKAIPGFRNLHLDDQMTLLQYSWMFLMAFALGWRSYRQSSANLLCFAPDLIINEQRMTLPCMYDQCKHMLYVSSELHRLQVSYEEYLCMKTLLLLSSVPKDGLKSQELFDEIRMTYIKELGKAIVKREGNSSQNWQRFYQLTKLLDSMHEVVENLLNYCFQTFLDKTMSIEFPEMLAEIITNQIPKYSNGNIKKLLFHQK

O=NN1CCCC1
not listed: [9] | [10]
inactive: all other assays above

O=S(=O)(F)C(F)(F)C(F)(F)C(F)(F)C(F)(F)C(F)(F)C(F)(F)C(F)(F)C(F)(F)F
not listed: [7]
inactive: all other assays above

CC(C)Nc1ccc(Nc2ccccc2)cc1
active: [2] 3.68 µM | [4] 8.77 µM
inactive: all other assays above

CCOP(=S)(OCC)SCSc1ccc(Cl)cc1
inactive: [1] | [3] | [5] | [6]
active: [2] 5.83 µM | [4] 3.48 µM

Nc1cc2c3c(c1)C(c1ccccc1)=N[C@@H](NC(=O)c1cccnc1)C(=O)N3CC2
inactive: [1] | [3] | [4] | [8]
active: [2] 38.4 µM | [5] 92.1 µM

N#Cc1ccc(O)cc1
not listed: [9] | [10]
inactive: all other assays above

O=C(O)C(F)(F)C(F)(F)C(=O)O
not listed: [7] | [8] | [9]
inactive: all other assays above

O=c1ssc(Cl)c1Cl
inactive: [1] | [3] | [4] | [10]
active: [2] 52.6 µM | [5] 45.8 µM

O=C(CBr)OCc1ccccc1
not listed: [9] | [10]
inactive: all other assays above

COP(N)(=S)OC
not listed: [10]
inactive: all other assays above

CCCCOCC1CO1 (stereo not given)
not listed: [4] | [8]
inactive: all other assays above

OCC(F)(F)OC(F)(F)C(F)(F)OC(F)(F)C(F)(F)OC(F)(F)CO
active: [2] 18.6 µM | [4] 0.281 µM
inactive: [1] | [9] | [5] | [6] | [8]

CCN(CC)C1CCCCC1
not listed: [6] | [7] | [10]
inactive: all other assays above

N#Cc1cc([N+](=O)[O-])ccc1N
not listed: [6] | [10]
inactive: all other assays above

ClC(Cl)(Cl)c1ccccc1
inactive: [1] | [2] | [3] | [5]
active: [4] 45.2 µM

CCOP(=S)(S)OCC
inactive: [1] | [2] | [3] | [4] | [5] | [7]

CSC(C)(C)C=NO
inactive: [1] | [2] | [3] | [5]

COCCOCCO
not listed: [4] | [6] | [8]
inactive: all other assays above

OCC(F)(F)OC(F)(F)C(F)(F)OC(F)(F)C(F)(F)OC(F)(F)F
active: [4] 6.04 µM and 4.34 µM
inactive: all other assays above

O=[N+]([O-])c1ccc(Cl)c(Cl)c1
not listed: [3] | [7] | [8]
inactive: all other assays above

CCCCC(CC)COP(=O)(Oc1ccccc1)Oc1ccccc1 (stereo not given)
active: [2] 0.866 µM | [4] 1.16 µM | [5] 100 µM
inactive: [1] | [3] | [6] | [8]

COC(=O)C(F)(F)C(F)(F)OC(F)(C(F)(F)F)C(F)(F)OC(F)=C(F)F (stereo not given)
active: [1] 87.4 µM | [2] 18.3 µM | [4] 30.3 µM and 13.7 µM
inactive: [1] | [2] | [3] | [4] | [9] | [5] | [6] | [7] | [10] | [8]

O=P1(N(CCCl)CCCl)NCCCO1 (stereo not given)
active: [4] 17 µM
not listed: [3] | [6] | [10]
inactive: all other assays above

CCC(C)(C)c1ccc(O)cc1
active: [4] 2.25 µM
not listed: [3] | [6] | [8]
inactive: all other assays above

— PubChem BioAssay (EPA / NIEHS)
